# Laboratory results from PubChem BioAssay (Tox21).
# Results filed as inconclusive are left out. Active and inactive are the calls of the source. Calls come from the whole dose curve; as a rule, active = well fitted inhibition curve with a large enough effect in the repeat runs; inconclusive = weak or mixed curves; inactive = no such curve, though single readings can be large or run the other way.
# Target: Cytochrome P450 2D6 (Homo sapiens) (UniProt P10635)
# Experiment: Cytochrome P450 Family 2 Subfamily D Member 6 (CYP2D6) small molecule antagonists: luciferase reporter qHTS assay (AID 1671196); note: nearly all actives have a fitted effect of over 50% in size
# Conditions: P450-Glo CYP2D6 enzyme assay, luciferin luminescence, 1 h; series mostly up to 115 µM; activity change, negative = inhibition: at the top concentration
# Source text: U.S. Tox21 Program National Center for Advancing Translational Sciences [NCATS] U.S. Environmental Protection Agency [EPA] National Institutes of Environmental Health Sciences [NIEHS] National Toxicology Program [NTP] U.S. Food and Drug Administration [FDA] Tox21 Assay Overview: Cytochrome P450 (CYP) enzymes are membrane-bound hemeproteins that play a key role in metabolism of drugs and xenobiotics. Evaluation of the effect of chemicals on CYP isozymes is useful to minimize the adverse drug reactions and toxicities in drug development process. Tox21 chemicals were tested for their effect on CYP enzyme activities by using P450-Glo (TM) screening systems (Promega Corporation, Madison, WI). These systems provide a luminescent method containing proluciferin substrates and are converted to luciferin products by CYP isozymes. The luciferin products formed are detected with a luciferin detection reagent, and the amount of light produced is proportional to CYP activity. P450-Glo (TM) CYP2D6 screening system (Catalog. No. V9890) was used to detect the compounds that interfere in CYP2D6 activity.
# Tox21 Assay Protocol Summary: Two ul of enzyme-substrate mix was dispensed into medium binding white/solid 1536-well plates (Greiner Bio-One North America Inc., Monroe, NC) using a BioRaptr Flying Reagent Dispenser (FRD, Beckman Coulter, Brea, CA). […] The assay plates were incubated at room temperature for 10 min. Then 2 ul of NADPH regeneration solution was added to each well of the assay plates using an FRD and incubated at room temperature for 1 h. The reaction was stopped by adding 4 ul of detection reagent using an FRD and after 20 min incubation at room temperature the luminescence signal was measured using a ViewLux plate reader (Perkin Elmer, Shelton, CT). Data were expressed as relative luminescence units.
# % is set by controls: 0 for no effect and ±100 for the full control effect; potency is the fitted concentration of half-maximal effect.
# Chain of Cytochrome P450 2D6 (Homo sapiens) (P10635 whole entry, looked up): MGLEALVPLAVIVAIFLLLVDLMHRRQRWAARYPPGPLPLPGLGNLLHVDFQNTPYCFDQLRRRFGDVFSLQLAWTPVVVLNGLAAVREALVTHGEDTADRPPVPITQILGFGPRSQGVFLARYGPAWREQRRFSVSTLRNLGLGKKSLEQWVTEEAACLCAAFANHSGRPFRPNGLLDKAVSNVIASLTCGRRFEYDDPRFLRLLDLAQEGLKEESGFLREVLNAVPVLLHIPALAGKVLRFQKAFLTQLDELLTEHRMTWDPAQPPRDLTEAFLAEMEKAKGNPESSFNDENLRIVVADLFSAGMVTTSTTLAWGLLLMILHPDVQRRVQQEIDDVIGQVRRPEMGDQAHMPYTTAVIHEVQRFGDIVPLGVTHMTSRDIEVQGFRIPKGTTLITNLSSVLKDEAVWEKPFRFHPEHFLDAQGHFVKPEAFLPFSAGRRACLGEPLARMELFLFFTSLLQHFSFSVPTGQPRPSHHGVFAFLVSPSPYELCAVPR
Compound,"activity change, negative = inhibition",Potency
O=c1[nH]cnc2c1ncn2[C@@H]1O[C@H](CO)[C@@H](O)[C@H]1O,-0.857% [at 53 µM] (inactive),–
CCN[C@H]1CN(CCCOC)S(=O)(=O)c2sc(S(N)(=O)=O)cc21,-17.9% [at 53 µM] (inactive),–
COC(=O)N[C@H](C(=O)N[C@@H](Cc1ccccc1)[C@@H](O)CN(Cc1ccc(-c2ccccn2)cc1)NC(=O)[C@@H](NC(=O)OC)C(C)(C)C)C(C)(C)C,-3.22% [at 53 µM] (inactive),–
OCCN(CCO)c1ccccc1,-8.45% (inactive),–
C=CC1CO1 (stereo not given),-0.987% (inactive),–
CC/C=C\CCOC(=O)CCCCC,-6.95% (inactive),–
CN(CCCN1c2ccccc2CCc2ccccc21)CC(=O)c1ccc(Cl)cc1,–,7.76 µM (active)
CN1[C@@H]2CC[C@H]1CC(OC(=O)c1c[nH]c3ccccc13)C2 (stereo not given in full),–,15.5 µM (active)
CCCCCCCCCC/C=C/C#N,-7.5% (inactive),–
CNCCC(Oc1ccccc1OC)c1ccccc1 (stereo not given),–,0.977 µM (active)
O=C(O[C@@H](C(=O)O)[C@@H](OC(=O)c1ccccc1)C(=O)O)c1ccccc1,–,40.6 µM (active)
CC(=O)O[C@H]1CC[C@@]2(C)C(=CC[C@@H]3[C@@H]2CC[C@]2(C)C(C(C)=O)=CC[C@@H]32)C1,-3.29% [at 53 µM] (inactive),–
Cc1ccsc1C(=CCCN1CCC[C@@H](C(=O)O)C1)c1sccc1C,-71.5% [at 53 µM] (inactive),–
OCc1c2ccccc2cc2ccccc12,-19.4% (inactive),–
CCN(CC)C(=O)N(CC)CC,-10.7% (inactive),–
CCOc1ccc2nc(N)sc2c1,–,39.6 µM (active)
CO[C@@]1(NC(=O)CSCC#N)C(=O)N2C(C(=O)O)=C(CSc3nnnn3C)CS[C@@H]21,-11.8% [at 53 µM] (inactive),–
CCCCCCCCCC#N,-7.85% (inactive),–
Cc1ncc(CO)c(CN)c1O,-21.3% [at 53 µM] (inactive),–
C[C@@H]1CN(c2c(F)c(F)c3c(=O)c(C(=O)O)cn(C4CC4)c3c2F)C[C@H](C)N1,-28.8% [at 23.6 µM] (inactive),–

Compound,"activity change, negative = inhibition",Potency
CC(=O)Oc1cc(C(C)C)c(OCCN(C)C)cc1C,–,15.5 µM (active)
CCOc1ccccc1N,–,3.53 µM (active)
CC(C)Nc1nc(N)nc(Cl)n1,0.331% (inactive),–
CC(=O)OC1C2(C)CCC(C2)C1(C)C (stereo not given),0.785% (inactive),–
NCCC(O)(P(=O)(O)O)P(=O)(O)O,-3.49% [at 53 µM] (inactive),–
OCCN1CCN(CCO)CC1,-11.9% (inactive),–
COc1nc(C)nc(NC(=O)NS(=O)(=O)c2ccccc2OCCCl)n1,-15.8% (inactive),–
CCCCC1CCC(=O)O1 (stereo not given),-0.333% (inactive),–
Nc1cccc(S(=O)(=O)O)c1,–,71.2 µM (active)
Cc1cccc(C)c1NC(=O)CN1CCCCCC1,–,12.3 µM (active)
CC(=O)OC(C)OC(C)=O,-5.45% (inactive),–
CCC(=O)O[C@]1(C(=O)SCF)[C@H](C)C[C@H]2[C@@H]3C[C@H](F)C4=CC(=O)C=C[C@]4(C)[C@@]3(F)[C@@H](O)C[C@@]21C,-13.9% [at 53 µM] (inactive),–
C[C@@H](N)C(=O)O,0.368% [at 53 µM] (inactive),–
CN1CCN(c2c(F)cc3c(=O)c(C(=O)O)cn(CCF)c3c2F)CC1,1.94% [at 53 µM] (inactive),–
COc1cc(Cl)ccc1Cl,-1.53% (inactive),–
CCN(CC)CCNC(=O)COc1ccc(Cl)cc1,–,12.3 µM (active)
c1ccc(CN(CC2=NCCN2)c2ccccc2)cc1,–,1.38 µM (active)
CCCCNC(=S)NCCCC,–,1.42 µM (active)
Cc1c(-c2ccccc2)oc2c(C(=O)OCCN3CCCCC3)cccc2c1=O,–,5.49 µM (active)
O=C1CCC(C2CCCCC2)CC1,-13.8% (inactive),–
